Data on 16 molecules can be found in PubChem BioAssay (NCATS).

This is one part of the list. Where a call stands in place of a potency, no number is given. Results filed as inconclusive are left out. Calls of active or inactive are those of the source. The call rests on the fitted dose curve; in most records, active means well fitted cell-killing curve with a large enough effect; inconclusive means small, poorly fitted or top-dose-only effect, or effect the other way, or another doubt; inactive means no such curve, though single readings can be large or run the other way.
Potency means the concentration at half of the fitted maximal effect.

A short description of the assay: qHTS screen for small molecules that inhibit ELG1-dependent DNA repair: Hit Confirmation with 5FU Viability (AID 624250). The settings on record: cell viability with 5-FU; series mostly up to 46.1 µM. An excerpt:
Cancer cells divide rapidly compared to normal cells in the body. During cell division, cancer cells need to duplicate their genome by DNA replication. The failure of genome duplication leads to cancer cells' death. Therefore, inhibitors of DNA replication could specifically kill cancer cells. Based on this concept, many chemotherapeutic agents were developed and have been used to treat cancer patients. However, there are a limited number of agents available in the clinical setting, and some of those that do exist have low efficacy and severe side effects. Therefore, if we can find the compounds that effectively block DNA replication either by directly damaging DNA or by inhibiting other cellular mechanisms, the options for cancer treatment will be broadened. With this in mind, we developed a quantitative high-throughput ELG1-luciferase reporter gene assay. Small molecules that specifically block ELG1 function in response to DNA damage can be identified by monitoring the suppression of luciferase activity. Since ELG1 defines a pathway for repairing DNA damage, agents blocking ELG1 function can be used to sensitize cancer cells to chemotherapeutic agents whose mechanism of action involves the induction of DNA damage.
NIH Molecular Libraries Probe Production Network [MLPCN]
NIH Chemical Genomics Center [NCGC]
Assay Provider: Kyungjae Myung, NHGRI, NIH
ELG1-luc HEK293T cells will be seeded in 1536-well plates at a density of 2,000 cells/well. Approximately 5 hours after plating, compounds will be added to the plate by pin tool transfer and 5-fluorouridine will be added by FRD dispenser (final concentration of 5-fluorouridine =10 µM). 16 hours following the addition of the compounds, cell viability will be measured using Cell Titer Glo.
For orientation: In qHTS, concentration-response curves come from the screen itself.
On to `COc1ccccc1C(=O)Nc1ccc(C)c(S(=O)(=O)N2CCCCC2)c1`, for which the Potency entry is “inactive”.
Turning to `CC(C)(CNC(=O)c1ccc(Cl)c(S(=O)(=O)N2CCc3ccccc3C2)c1)N1CCOCC1`, the Potency entry was “inactive”.
With `COc1ccc(Nc2cc(=O)oc3ccccc23)cc1`, the Potency entry was “inactive”.
Take `CC(=O)[O][Sn]([c]1ccccc1)([c]1ccccc1)[c]1ccccc1`: the Potency was 2.81 µM (active).
For the molecule `CC(=O)c1c(C)n(-c2ccc(C)cc2)c2ccc(O)cc12`, the Potency entry was “inactive”.
Take `CCc1ccc(N(CC)c2ncnc3nc[nH]c23)cc1`: the Potency entry is “inactive”.
Then `Cc1nnc(N/N=C/c2ccccn2)[nH]c1=O`, with “inactive”; and `COc1ccc(NS(=O)(=O)c2ccc(Oc3c(C#N)cccc3C#N)cc2)cc1`, with “inactive”.
To `COc1cc(N)c(Cl)cc1C(=O)OCC(=O)c1ccc2c(c1)NC(=O)CO2` belongs “inactive”.
Then `OCCCNc1nccc(-c2cc(Nc3cccc(Cl)c3)ncn2)n1`, with “inactive”.
Take `COc1ccc(S(=O)(=O)Nc2ccc3oc(C)c(C(C)=O)c3c2)cc1`: the Potency result is “inactive”.
With `O=C(C1CCCN(S(=O)(=O)c2ccccc2)C1)N1CCN(c2ccc(F)cc2)CC1` (stereo unspecified), the Potency entry was “inactive”.
Turning to `COc1ccc(CNc2ncnc3ccccc23)cc1`, the Potency entry is “inactive”.
Take `NC(=O)c1sc2nc3c(c(-c4ccccc4)c2c1N)CCC3`: the Potency result was “inactive”.
`C[C@@H]1C[C@H]2CC[C@H](O2)[C@H](C)C(=O)O[C@@H](C)C[C@@H]2CC[C@@H](O2)[C@@H](C)C(=O)O[C@H](C)C[C@H]2CC[C@H](O2)[C@H](C)C(=O)O[C@@H](C)C[C@@H]2CC[C@@H](O2)[C@@H](C)C(=O)O1`: the Potency entry is “inactive”.
On to `Clc1ccc2nc(-c3ccccc3)nc(C(Cl)Cl)c2c1`, for which the Potency result is “inactive”.
